Results taken from PubChem BioAssay AID1910 (Broad Institute, 2009).
Screen size: about 300,000 compounds; about 950 (0.32%) were called active.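 How the source made its calls: active means mean activation of at least 10% of the iron chelator positive control signal, with at least half of replicates also reaching 10%; inconclusive means mean and replicate majority disagree about reaching 10%; inactive means mean and most replicates under 10%.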 The sample as a whole holds a higher share of actives than the screen did.

experiment: HIF pathway transcriptional activators, primary screen, cell-based, U2OS HRE-luciferase, luminescence (AID 1910); conditions: U2OS HRE-luciferase reporter, active compounds read high, screened at 7.5 µM (by protocol), normalized: DMSO 0%, desferrioxamine 100%

Row | Compound | activation
1 | COc1ccc(C(C#N)(CC(=O)O)c2cnccn2)cc1OC (centres undefined) | -0.732% (inactive)
2 | CC1(C)CC(=O)C(C=NCCN2CCN(C(=S)Nc3cccc(Cl)c3)CC2)=C(O)C1 | 233% (active)
3 | COc1ccc(-n2c(-c3ccc(OC)c(OC)c3)n[nH]c2=S)cc1 | 1.1% (inactive)
4 | CN(C)CCNC(=O)c1[nH]nc2c1CCc1ccccc1-2 | 2.68% (inactive)
5 | COc1ccc(Cl)cc1NC(=O)CN(C)C(=O)c1cc(-c2cccs2)nn1-c1ccccc1 | 1.06% (inactive)
6 | CCNC(=S)N1CCN(CCN=CC2=C(O)CC(C)(C)CC2=O)CC1 | -0.656% (inactive)
7 | CC(C)(C)c1ccc(C(=O)N2CCC(C(=O)N3CCCCC3)CC2)cc1 | -0.293% (inactive)
8 | COc1cc(C2CC(=O)N3CN(Cc4ccccc4)CSC3=C2C#N)ccc1OCc1ccccc1 (centres undefined) | 227% (active)
9 | C=CCC1(C(=O)N(C)Cc2ccccc2)CCN(C(=O)OC(C)(C)C)CC1 | -0.424% (inactive)
10 | COc1ccccc1-c1cc(C(=O)NCCCn2ccnc2)no1 | 0.0935% (inactive)
11 | O=C(Nc1ccc(N2CCCC2=O)cc1)c1cncc(Br)c1 | 1.53% (inactive)
12 | O=[N+]([O-])c1ccc(O)c(/C=N/Nc2ccccc2[N+](=O)[O-])c1 | 1.42% (inactive)
13 | CC(C)COc1ccc(C(=O)OCC(=O)NCCC2=CCCCC2)cc1 | 0.818% (inactive)
14 | COc1ccc(-c2cc(C(F)(F)F)nc(SCC(=O)Nc3ccc4c(c3)OCO4)n2)cc1OC | -1.49% (inactive)
15 | Cc1nc(-c2ccccc2)sc1C1(C)CC(c2cccnc2)=NO1 (centres undefined) | 5.85% (inactive)
16 | CC(=O)N1CCN(CCN=CC2=C(O)CC(C)(C)CC2=O)CC1 | -0.482% (inactive)
17 | CS(=O)(=O)n1nc(-c2ccccc2)nc1NCc1ccco1 | 16.1% (active)

Row | Compound | activation
18 | Cc1cc(C)c(C)c(S(=O)(=O)Nc2cccnc2)c1C | -0.0811% (inactive)
19 | CCOc1nc(NCCN2CCOCC2)nc(Nc2ccc(C)cc2)n1 | 296% (active)
20 | CCCCn1c(N)c(N(CCOC)C(=O)COc2c(C)cccc2C)c(=O)[nH]c1=O | -0.338% (inactive)
21 | CCOc1ccc(N(CC(=O)NCc2ccc(OC)cc2)S(=O)(=O)c2c(C)noc2C)cc1 | 0.179% (inactive)
22 | Oc1ccc2ccccc2c1N=Nc1nccs1 | 68.6% (active)
23 | O=C(CNC(=O)C12CC3CC(CC(C3)C1)C2)OCC(=O)N1CCCCC1 | -0.325% (inactive)
24 | C/C(=N\NC(N)=S)c1cccnc1 | -0.0419% (inactive)
25 | N#CC1(NC(=O)COC(=O)Cc2n[nH]c(=O)c3ccccc23)CCCCC1 | 1.1% (inactive)
26 | Cc1nnc(N/N=C/c2ccccn2)[nH]c1=O | 117% (active)
27 | C/C(=N\NC(=O)c1ccccc1F)c1ccccn1 | 1.74% (inactive)
28 | Nc1nc(NCCCN2CCOCC2)nc(Nc2ccccc2)c1[N+](=O)[O-] | -0.302% (inactive)
29 | CCN1CCN(C(c2cccnc2)c2cc(Cl)c3cccnc3c2O)CC1 (centres undefined) | 1.75% (inactive)
30 | CCN(CC)c1ccc(/C=N/NC(=O)CNC(=O)c2cccnc2)cc1 | -0.424% (inactive)
31 | CCOC(=O)c1cc(C(C)C)sc1NC(=O)COC(=O)c1nccnc1N | -0.0851% (inactive)
32 | CC(C)CN(CC(C)C)C(=O)CN1c2cccc3cccc(c23)S1(=O)=O | -19% (inactive)
33 | Cc1cccc(C(=O)OC(C)CN2CCN(C)CC2)c1 (centres undefined) | 3.11% (inactive)
34 | O=C(Nc1ncccc1O)c1ccc(C(=O)c2ccccc2)cc1 | 14.2% (active)
